The whole screen tested about 5,500 compounds, of which about 2,000 (36%) were called active. Not shown: some 18% with an inconclusive outcome. Rule as the data show it: active = normalized growth mostly below about 0.91 (no sharp cut-off); inconclusive = no clear call, values can overlap the other calls; inactive = mostly above about 0.92. The list shows a part of the results.
Assay: chemical genetic growth profiling, strain panel (AID 1159580);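 also: tested at 20 µM; growth read once vehicle control cultures reached saturation at 30 °C; 1 = growth at the plate median or of vehicle wells; lower values mean less growth of the strain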
Conditions: growth OD
[1] = S. cerevisiae deletion strains, locus YAL013W, strain DEP1, active compounds read low
[2] = S. cerevisiae deletion strains, locus YBR229C, strain ROT2, active compounds read low
[3] = S. cerevisiae deletion strains, locus YDL101C, strain DUN1, active compounds read low
[4] = S. cerevisiae deletion strains, locus YDR150W, strain NUM1, active compounds read low
[5] = S. cerevisiae deletion strains, locus YEL061C, strain CIN8, active compounds read low
[6] = S. cerevisiae deletion strains, locus YGR078C, strain PAC10, active compounds read low
[7] = S. cerevisiae deletion strains, locus YHR030C, strain SLT2, active compounds read low
[8] = S. cerevisiae deletion strains, locus YHR087W, strain rtc3, active compounds read low
[9] = S. cerevisiae deletion strains, locus YJL187C, strain SWE1, active compounds read low
[10] = S. cerevisiae deletion strains, locus YJR043C, strain POL32, active compounds read low
[11] = S. cerevisiae deletion strains, locus YJR075W, strain HOC1, active compounds read low
[12] = S. cerevisiae deletion strains, locus YKL190W, strain CNB1, active compounds read low
[13] = S. cerevisiae deletion strains, locus YLR039C, strain RIC1, active compounds read low
[14] = S. cerevisiae deletion strains, locus YLR058C, strain SHM2 (second series), active compounds read low
[15] = S. cerevisiae deletion strains, locus YLR085C, strain ARP6, active compounds read low
[16] = S. cerevisiae deletion strains, locus YLR262C, strain YPT6, active compounds read low
[17] = S. cerevisiae deletion strains, locus YML094W, strain GIM5, active compounds read low
[18] = S. cerevisiae deletion strains, locus YMR219W, strain ESC1, active compounds read low
[19] = S. cerevisiae deletion strains, locus YMR263W, strain SAP30, active compounds read low
[20] = S. cerevisiae deletion strains, locus YMR307W, strain GAS1, active compounds read low
[21] = S. cerevisiae deletion strains, locus YNL153C, strain GIM3, active compounds read low
[22] = S. cerevisiae deletion strains, locus YNL298W, strain CLA4 (second series), active compounds read low
[23] = S. cerevisiae deletion strains, locus YNL322C, strain KRE1, active compounds read low
[24] = S. cerevisiae deletion strains, locus YNR030W, strain Alg12, active compounds read low
[25] = S. cerevisiae deletion strains, locus YPL055C, strain LGE1, active compounds read low
[26] = S. cerevisiae deletion strains, locus YPL241C, strain CIN2, active compounds read low
[27] = S. cerevisiae deletion strains, locus YPR135W, strain CTF4, active compounds read low
[28] = S. cerevisiae strains, strain wild type, active compounds read low

Measured: normalized growth

Nc1ccc2nonc2c1N
active: S. cerevisiae deletion strains, locus YCL061C, strain MRC1, active compounds read low 0.902 | [21] 0.919 | [24] 0.845
inactive: [1] 0.965 | [2] 0.96 | [3] 0.906 | S. cerevisiae deletion strains, locus YDL134C, strain PPH21, active compounds read low 0.968 | [4] 0.941 | [5] 0.956 | [6] 0.933 | [7] 0.804 | [8] 0.993 | [9] 0.974 | [10] 0.951 | [11] 0.985 | [12] 0.983 | [13] 0.908 | [14] 0.967 | [15] 0.853 | [16] 0.902 | [17] 0.954 | [18] 0.982 | [19] 0.923 | [20] 0.882 | [22] 0.95 | [23] 0.988 | [25] 0.921 | [26] 0.919 | [27] 0.776 | [28] 0.955

Cc1ccc(Sc2ccc([N+](=O)[O-])cc2/C=C2\SC(=S)NC2=O)cc1
inactive: [1] 0.963 | [2] 0.992 | [3] 0.99 | [4] 0.982 | [6] 0.98 | [8] 0.991 | [9] 1 | [10] 0.997 | [11] 0.976 | [12] 0.979 | [14] 0.999 | [15] 0.82 | [17] 0.897 | [18] 0.984 | [19] 0.978 | [21] 0.996 | [22] 0.887 | [23] 0.969 | [24] 0.903 | [25] 0.963 | [26] 0.924 | [28] 0.982
active: [5] 0.859 | [7] 0.615 | [13] 0.324 | [16] 0.744 | [20] 0.524 | [27] 0.553

— PubChem BioAssay AID1159580 (chemical genetic matrix, 2015)
